Targets with a hit are over-represented here; the source holds about 7,900 in all. About 0.6% of all pairs of compound and target were hits.
What was measured:
Test in all cases: log2 fold change, soluble protein after heating vs DMSO (PISA); higher = thermal stabilisation; K562 cells, 10 uM, 30 min; active = over 0.2 and 3.5 SD of the protein, either way, in both replicates (recomputed)
[1] = compound: CC1=C(C=C(C=C1)NC(=O)C2=CC(=CC=C2)N(C)C)NC(=O)C3=CC=C(C=C3)O
Method in brief: (§1)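 K562 cells (2×10^6 cells/mL) were treated with 10 μM compound for 30 min, and aliquots were heated for 3 min over 48°C-58°C. Pooled aliquots were extracted in PBS with 0.5% NP-40 at 4°C, and the supernatant after 21,000xg for 90 min was measured by TMTpro 16plex LC-MS/MS with channel sums equalised. Reported thermal stability, relative to control samples and from duplicates, is a log2 fold change.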

[2] = compound: CC1=CC=C(C=C1)SC2=C3C=C(SC3=CN=C2)C(=O)N
Method in brief: as §1

[3] = compound: CC1=NC(=CC=C1)C2=C(N=C(N2)C(C)(C)C)C3=CC4=NC=CN=C4C=C3
Method in brief: as §1

vemurafenib = compound: CCCS(=O)(=O)Nc1ccc(F)c(C(=O)c2c[nH]c3ncc(-c4ccc(Cl)cc4)cc23)c1F [vemurafenib]
Method in brief: as §1

[4] = compound: CCCS(=O)(=O)Nc1ccc(F)c(C(=O)c2c[nH]c3ncc(Cl)cc23)c1F
Method in brief: as §1

[5] = compound: CCCc1cc(C)[nH]c(=O)c1CNC(=O)c1cc(-c2ccnc(N3CCN(C)CC3)c2)cc2c1cnn2C(C)C
Method in brief: as §1

givinostat = compound: CCN(CC)Cc1ccc2cc(COC(=O)Nc3ccc(C(=O)NO)cc3)ccc2c1 [givinostat]
Method in brief: as §1

barasertib = compound: CCN(CCCOc1ccc2c(Nc3cc(CC(=O)Nc4cccc(F)c4)[nH]n3)ncnc2c1)CCOP(=O)(O)O [barasertib]
Method in brief: as §1

[6] = compound: CC[C@@H]1C(=O)N(C)c2cnc(Nc3ccc(C(=O)NC4CCN(C)CC4)cc3OC)nc2N1C1CCCC1
Method in brief: as §1

volasertib = compound: CC[C@@H]1C(=O)N(C)c2cnc(Nc3ccc(C(=O)N[C@H]4CC[C@H](N5CCN(CC6CC6)CC5)CC4)cc3OC)nc2N1C(C)C [volasertib]
Method in brief: as §1

[7] = compound: CCn1c(C(=O)N(C2CC2)C2CC2)cc2c3c(ncn3C)c(Nc3cc(C)n(C)n3)nc21
Method in brief: as §1

[8] = compound: CCn1cc(-c2ccnc3[nH]c(-c4cccc(CN(C)C)c4)cc23)c(-c2ccc(NC(=O)N(C)C)cc2)n1
Method in brief: as §1

[9] = compound: CN(C)CC(=O)Nc1ccc2[nH]c(=O)c3ccccc3c2c1
Method in brief: as §1

rosiglitazone = compound: CN(CCOC1=CC=C(C=C1)C[C@H]2C(=O)NC(=O)S2)C3=CC=CC=N3 (racemic) [rosiglitazone]
Method in brief: as §1

[10] = compound: CN1C2=C(C3=C1C(=O)N(N=C3)CC4=CC(=CC=C4)N)SC(=C2)S(=O)C
Method in brief: as §1

[11] = compound: CN1CCC(CNc2ccc3ncc(-c4cccc(OC(F)(F)F)c4)n3n2)CC1
Method in brief: as §1

[12] = compound: CC1=C(C=C(C=C1)NC(=O)C2=CC(=CC=C2)C(C)(C)C#N)NC3=CC4=C(C=C3)N=CN(C4=O)C
Method in brief: as §1

[13] = compound: CC[C@H](C)N1C=C(C2=C(C=C(C=C21)C3=CN=C(C=C3)N4CCNCC4)C(=O)NCC5=C(C=C(NC5=O)C)C)C
Method in brief: as §1

Nexturastat A = compound: CCCCN(Cc1ccc(C(=O)NO)cc1)C(=O)Nc1ccccc1 [Nexturastat A]
Method in brief: as §1

epoxomicin = compound: CC[C@H](C)[C@@H](C(=O)N[C@@H]([C@@H](C)O)C(=O)N[C@@H](CC(C)C)C(=O)[C@]1(CO1)C)NC(=O)[C@H]([C@@H](C)CC)N(C)C(=O)C [epoxomicin]
Method in brief: as §1

Measured: log2 fold change

MBLAC1 (UniProt A4D2B0)
UniProt A4D2B0, sequence (A4D2B0 whole entry, looked up): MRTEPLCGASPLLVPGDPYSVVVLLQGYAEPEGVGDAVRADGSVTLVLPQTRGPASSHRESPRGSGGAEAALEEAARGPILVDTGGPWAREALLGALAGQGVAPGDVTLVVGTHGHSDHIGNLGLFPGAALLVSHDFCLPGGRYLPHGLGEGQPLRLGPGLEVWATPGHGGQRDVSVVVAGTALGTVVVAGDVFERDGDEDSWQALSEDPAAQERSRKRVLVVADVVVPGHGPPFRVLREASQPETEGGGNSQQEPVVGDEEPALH
inactive: [1] 0.079 | [2] -0.093 | [3] -0.098 | vemurafenib 0.029 | [4] -0.008 | [5] 0.059 | givinostat -0.04 | barasertib -0.016 | [6] 0.112 | volasertib 0.148 | [7] 0.063 | [8] -0.01 | [9] 0.105 | rosiglitazone -0.024 | [10] -0.021 | [11] 0.063

MAP4K2 (UniProt Q12851)
inactive: [12] -0.034 | [2] 0.079 | [3] 0.094 | [4] 0.043 | barasertib 0.218 | [6] -0.044 | volasertib -0.093 | [13] 0.298 | rosiglitazone 0.066

MAPRE3 isoform 2 (UniProt Q9UPY8)
inactive: [2] -0.075 | [3] -0.065 | [4] 0.029 | volasertib 0.165 | [13] 0.04

MAPK7 (UniProt Q13164)
UniProt Q13164, sequence (Q13164 whole entry, looked up): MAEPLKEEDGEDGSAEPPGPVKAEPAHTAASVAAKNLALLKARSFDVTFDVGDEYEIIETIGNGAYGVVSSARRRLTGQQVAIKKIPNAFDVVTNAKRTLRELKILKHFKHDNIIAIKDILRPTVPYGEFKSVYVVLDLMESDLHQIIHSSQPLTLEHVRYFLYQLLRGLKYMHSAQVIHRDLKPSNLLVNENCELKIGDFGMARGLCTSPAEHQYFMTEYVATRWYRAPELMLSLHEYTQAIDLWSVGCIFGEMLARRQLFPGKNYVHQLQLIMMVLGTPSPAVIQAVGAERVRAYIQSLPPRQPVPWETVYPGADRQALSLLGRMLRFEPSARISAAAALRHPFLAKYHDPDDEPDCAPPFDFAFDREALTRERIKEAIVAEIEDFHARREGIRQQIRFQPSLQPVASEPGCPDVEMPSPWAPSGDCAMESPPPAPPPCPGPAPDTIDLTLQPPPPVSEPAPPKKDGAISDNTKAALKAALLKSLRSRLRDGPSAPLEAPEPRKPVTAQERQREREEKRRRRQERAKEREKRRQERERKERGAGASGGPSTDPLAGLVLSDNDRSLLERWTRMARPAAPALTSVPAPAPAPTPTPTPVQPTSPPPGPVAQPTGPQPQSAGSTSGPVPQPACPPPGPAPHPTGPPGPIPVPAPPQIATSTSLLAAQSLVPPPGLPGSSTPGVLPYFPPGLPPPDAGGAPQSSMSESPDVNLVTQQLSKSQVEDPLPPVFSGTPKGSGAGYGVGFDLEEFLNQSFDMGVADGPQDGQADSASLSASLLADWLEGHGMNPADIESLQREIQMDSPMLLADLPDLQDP
inactive: [3] -0.169 | Nexturastat A 0.275 | epoxomicin 0.093 | [8] -0.049 | [11] -0.125

MCOLN3 (UniProt Q8TDD5)
inactive: [1] 0.013 | [2] 0.15 | [4] 0.014 | [5] -0.481 | givinostat 0.221 | barasertib -0.171 | [6] 0.094 | volasertib -0.136 | [13] -0.071 | [7] -0.132 | [8] 0.027 | rosiglitazone 0.128 | [11] -0.084

ING5 (UniProt Q8WYH8)
UniProt Q8WYH8, sequence (Q8WYH8 whole entry, looked up): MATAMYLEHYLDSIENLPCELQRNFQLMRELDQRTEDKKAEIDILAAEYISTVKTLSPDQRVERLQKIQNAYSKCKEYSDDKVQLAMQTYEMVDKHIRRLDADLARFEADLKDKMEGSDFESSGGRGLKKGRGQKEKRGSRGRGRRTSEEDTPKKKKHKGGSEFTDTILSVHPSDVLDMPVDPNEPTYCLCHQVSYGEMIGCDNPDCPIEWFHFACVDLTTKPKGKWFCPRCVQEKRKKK
active: [6] -0.561 | volasertib -1.47
inactive: [2] 0.058 | [3] -0.052 | [4] -0.011 | [5] -0.237 | givinostat 0.316 | [7] -0.046

MED29 (UniProt Q9NX70)
inactive: [2] -0.075 | [4] 0.131 | [5] 0.025 | givinostat -0.076 | volasertib -0.115 | [13] 0.055 | [7] -0.044 | [10] -0.056

KIF1B isoform 3 (UniProt O60333)
inactive: vemurafenib -0.244 | [5] -0.006 | [6] 0.193 | [9] -0.032

MFSD8 (UniProt Q8NHS3)
inactive: [1] -0.026 | [2] 0.113 | [3] 0.011 | Nexturastat A -0.004 | vemurafenib 0.045 | [4] 0.151 | [5] -0.046 | givinostat 0.034 | barasertib -0.062 | [6] -0.016 | volasertib 0.032 | epoxomicin -0.021 | [7] 0.001 | [8] -0.012 | [9] -0.061 | rosiglitazone -0.139 | [10] 0.046 | [11] 0.127

MAP4K4 isoform 6 (UniProt O95819)
inactive: [12] -0.031 | vemurafenib -0.052 | [5] 0.393 | [6] -0.241 | [13] 0.109 | [9] -0.083 | [10] 0.261

MAPK11 (UniProt Q15759)
inactive: [1] 0.094 | [3] 0.045 | givinostat 0.131 | [7] -0.332 | [8] 0.025 | [11] -0.263

LSR isoform 3 (UniProt Q86X29)
UniProt Q86X29, sequence (Q86X29 whole entry, looked up): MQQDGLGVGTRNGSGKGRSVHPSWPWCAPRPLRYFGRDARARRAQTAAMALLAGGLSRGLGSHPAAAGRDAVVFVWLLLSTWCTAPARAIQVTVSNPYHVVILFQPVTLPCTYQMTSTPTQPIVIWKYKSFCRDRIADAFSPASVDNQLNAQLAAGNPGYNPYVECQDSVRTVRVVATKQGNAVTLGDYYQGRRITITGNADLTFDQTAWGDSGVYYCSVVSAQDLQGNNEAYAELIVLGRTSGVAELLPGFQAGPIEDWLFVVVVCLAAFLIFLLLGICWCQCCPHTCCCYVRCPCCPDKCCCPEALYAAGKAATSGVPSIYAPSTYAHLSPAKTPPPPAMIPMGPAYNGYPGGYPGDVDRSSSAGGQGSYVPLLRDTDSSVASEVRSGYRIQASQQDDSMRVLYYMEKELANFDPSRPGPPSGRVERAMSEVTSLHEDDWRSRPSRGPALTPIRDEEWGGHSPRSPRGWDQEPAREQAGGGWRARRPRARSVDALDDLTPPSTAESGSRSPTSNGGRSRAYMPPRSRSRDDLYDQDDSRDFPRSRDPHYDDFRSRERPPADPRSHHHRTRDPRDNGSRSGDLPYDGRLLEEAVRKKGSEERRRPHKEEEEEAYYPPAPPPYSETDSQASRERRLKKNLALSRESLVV
inactive: [12] -0.232 | [2] 0.04 | [4] 0.158 | [5] -0.081 | volasertib -0.096 | [10] 0.047

LSR (UniProt M0QZL9)
inactive: [12] -0.324 | Nexturastat A -0.157 | vemurafenib 0.024 | epoxomicin 0.076 | [9] -0.125

LIN52 (UniProt Q52LA3)
inactive: [5] 0.123 | [10] 0.003

IPP (UniProt Q9Y573)
inactive: barasertib -0.139 | rosiglitazone -0.24

KMT5A (UniProt Q9NQR1)
inactive: [12] 0.07 | [8] 0.091 | [11] -0.2

ITPRID2 (UniProt P28290)
UniProt P28290, sequence (P28290 whole entry, looked up): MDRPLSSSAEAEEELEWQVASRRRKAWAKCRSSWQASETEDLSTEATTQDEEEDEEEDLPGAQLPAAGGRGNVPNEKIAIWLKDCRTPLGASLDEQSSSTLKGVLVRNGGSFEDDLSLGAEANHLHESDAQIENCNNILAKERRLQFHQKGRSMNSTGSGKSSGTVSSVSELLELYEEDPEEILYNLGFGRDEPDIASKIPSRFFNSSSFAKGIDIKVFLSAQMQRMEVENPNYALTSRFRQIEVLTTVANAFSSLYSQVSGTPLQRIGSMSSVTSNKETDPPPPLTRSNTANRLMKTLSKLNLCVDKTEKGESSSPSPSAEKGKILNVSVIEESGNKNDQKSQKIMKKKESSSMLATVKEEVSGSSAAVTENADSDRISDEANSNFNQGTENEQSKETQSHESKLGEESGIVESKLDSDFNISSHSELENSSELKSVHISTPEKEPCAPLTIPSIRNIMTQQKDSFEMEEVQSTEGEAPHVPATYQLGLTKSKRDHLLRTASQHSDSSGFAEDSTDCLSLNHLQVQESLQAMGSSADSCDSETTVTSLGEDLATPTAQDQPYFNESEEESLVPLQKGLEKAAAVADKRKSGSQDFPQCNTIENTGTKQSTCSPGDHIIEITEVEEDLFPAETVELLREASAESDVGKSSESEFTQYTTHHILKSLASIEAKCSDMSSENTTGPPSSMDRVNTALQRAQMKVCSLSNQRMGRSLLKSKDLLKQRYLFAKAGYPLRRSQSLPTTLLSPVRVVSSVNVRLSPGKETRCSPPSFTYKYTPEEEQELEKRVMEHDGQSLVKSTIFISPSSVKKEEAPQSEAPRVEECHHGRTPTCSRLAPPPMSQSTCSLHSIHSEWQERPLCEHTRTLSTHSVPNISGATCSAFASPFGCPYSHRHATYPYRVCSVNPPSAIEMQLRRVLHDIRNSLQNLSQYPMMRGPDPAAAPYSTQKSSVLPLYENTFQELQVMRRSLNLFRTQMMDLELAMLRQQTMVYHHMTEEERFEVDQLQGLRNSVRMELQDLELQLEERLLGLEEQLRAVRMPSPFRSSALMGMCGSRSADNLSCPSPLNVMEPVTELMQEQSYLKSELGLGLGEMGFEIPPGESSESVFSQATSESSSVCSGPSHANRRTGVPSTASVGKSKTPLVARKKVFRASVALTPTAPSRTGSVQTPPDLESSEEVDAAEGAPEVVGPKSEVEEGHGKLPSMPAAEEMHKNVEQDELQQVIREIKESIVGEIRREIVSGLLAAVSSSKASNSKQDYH
inactive: [1] -0.003 | [2] -0.103 | [3] -0.065 | Nexturastat A -0.188 | vemurafenib -0.125 | [4] -0.097 | givinostat 0.213 | [6] 0.01 | volasertib -0.373 | epoxomicin -0.109 | [7] 0.078 | [9] -0.106

LAPTM4B (UniProt Q86VI4)
inactive: [12] 0 | [5] -0.228 | givinostat 0.128 | barasertib 0.002 | [6] 0.063 | [7] -0.12 | [8] 0.216 | rosiglitazone -0.024
active: [11] 0.968

LRRFIP1 isoform 4 (UniProt Q32MZ4)
inactive: [3] 0.186 | Nexturastat A -0.077 | givinostat 0.011 | epoxomicin -0.113 | [7] -0.1 | [8] 0.212 | [10] 0.105 | [11] 0.349

MAP2K5 (UniProt Q13163)
UniProt Q13163, sequence (Q13163 whole entry, looked up): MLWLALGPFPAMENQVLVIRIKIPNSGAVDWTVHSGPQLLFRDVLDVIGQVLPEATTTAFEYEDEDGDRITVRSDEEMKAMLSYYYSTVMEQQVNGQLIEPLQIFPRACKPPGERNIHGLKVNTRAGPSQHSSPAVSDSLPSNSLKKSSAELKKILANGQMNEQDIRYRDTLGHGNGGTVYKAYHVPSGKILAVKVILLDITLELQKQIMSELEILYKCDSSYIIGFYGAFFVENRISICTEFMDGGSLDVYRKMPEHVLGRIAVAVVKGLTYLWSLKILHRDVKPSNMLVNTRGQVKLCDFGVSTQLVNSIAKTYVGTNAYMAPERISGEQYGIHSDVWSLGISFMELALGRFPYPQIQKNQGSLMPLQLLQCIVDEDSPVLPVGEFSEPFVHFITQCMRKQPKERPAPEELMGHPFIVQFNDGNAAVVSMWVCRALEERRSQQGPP
inactive: [1] -0.085 | [3] 0.017 | [10] 0.457

IKZF1 (UniProt R9R4D9)
inactive: [2] -0.116 | [3] 0.026 | [4] 0.033 | volasertib 0.085 | [8] -0.247 | [10] 0.229 | [11] 0.05

MELK (UniProt Q14680)
active: volasertib -1.41
inactive: [12] -0.026 | [2] 0.111 | [3] -0.015 | Nexturastat A 0.134 | [4] 0.02 | givinostat -0.023 | barasertib 0.048 | [6] -0.429 | [13] 0.334 | epoxomicin 0.077 | [7] -0.009 | [8] -0.114 | rosiglitazone -0.003 | [10] 0.034 | [11] -0.426

LEPROT (UniProt O15243)
UniProt O15243, sequence (O15243 whole entry, looked up): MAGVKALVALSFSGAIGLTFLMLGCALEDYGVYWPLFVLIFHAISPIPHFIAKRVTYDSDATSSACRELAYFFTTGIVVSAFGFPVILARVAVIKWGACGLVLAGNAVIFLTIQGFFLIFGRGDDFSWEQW
inactive: Nexturastat A -0.02 | [5] -0.12 | givinostat -0.467 | [6] -0.052 | epoxomicin 0.129 | [7] -0.11 | [8] 0.075 | [10] 0.117 | [11] -0.03

KIF21A (UniProt H0YI78)
inactive: [1] -0.001 | givinostat 0.447 | [7] -0.05

LGALS8 isoform 2 (UniProt O00214)
UniProt O00214, sequence (O00214 whole entry, looked up): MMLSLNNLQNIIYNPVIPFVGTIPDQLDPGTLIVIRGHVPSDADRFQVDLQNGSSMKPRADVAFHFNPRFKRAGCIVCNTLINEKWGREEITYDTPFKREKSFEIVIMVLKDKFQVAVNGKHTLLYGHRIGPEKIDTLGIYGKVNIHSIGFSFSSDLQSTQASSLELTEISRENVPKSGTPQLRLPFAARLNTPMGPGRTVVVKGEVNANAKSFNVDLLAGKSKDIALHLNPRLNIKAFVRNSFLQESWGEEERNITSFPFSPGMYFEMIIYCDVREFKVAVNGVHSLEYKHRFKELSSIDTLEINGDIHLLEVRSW
active: [11] 0.93
inactive: [12] 0.01 | [3] -0.228 | Nexturastat A 0.288 | vemurafenib -0.013 | [5] -0.062 | givinostat 0.072 | barasertib 0.13 | [6] 0.19 | epoxomicin -0.05 | [7] -0.029 | [8] -0.121 | [9] 0.067 | rosiglitazone -0.263 | [10] 0.328

ILF3 (UniProt Q12906)
UniProt Q12906, sequence (Q12906 whole entry, looked up): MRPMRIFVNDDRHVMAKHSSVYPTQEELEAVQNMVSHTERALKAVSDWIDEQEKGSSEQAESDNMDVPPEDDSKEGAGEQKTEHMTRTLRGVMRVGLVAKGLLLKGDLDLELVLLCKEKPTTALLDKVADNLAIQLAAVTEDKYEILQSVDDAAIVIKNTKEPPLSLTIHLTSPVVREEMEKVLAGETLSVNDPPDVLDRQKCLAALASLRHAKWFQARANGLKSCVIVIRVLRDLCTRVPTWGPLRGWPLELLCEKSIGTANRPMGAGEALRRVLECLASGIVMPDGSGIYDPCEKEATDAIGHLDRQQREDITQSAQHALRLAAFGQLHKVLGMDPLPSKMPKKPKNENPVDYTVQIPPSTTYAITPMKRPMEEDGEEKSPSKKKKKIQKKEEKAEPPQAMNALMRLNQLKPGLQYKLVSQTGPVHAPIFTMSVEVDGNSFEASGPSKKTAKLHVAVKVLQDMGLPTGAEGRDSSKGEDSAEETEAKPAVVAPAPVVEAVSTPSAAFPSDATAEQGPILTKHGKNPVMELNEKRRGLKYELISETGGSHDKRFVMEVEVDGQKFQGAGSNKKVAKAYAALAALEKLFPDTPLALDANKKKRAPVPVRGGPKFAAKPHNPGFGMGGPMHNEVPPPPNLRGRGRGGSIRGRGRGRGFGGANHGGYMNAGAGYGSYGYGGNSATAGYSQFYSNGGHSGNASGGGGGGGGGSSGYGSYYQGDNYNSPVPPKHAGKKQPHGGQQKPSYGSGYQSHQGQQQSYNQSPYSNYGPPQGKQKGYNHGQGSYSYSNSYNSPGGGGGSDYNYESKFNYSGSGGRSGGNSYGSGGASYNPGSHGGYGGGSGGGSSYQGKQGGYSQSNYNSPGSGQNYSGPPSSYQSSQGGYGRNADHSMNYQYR
inactive: [12] 0.106 | [3] -0.177 | Nexturastat A 0.347 | [5] -0.232 | barasertib -0.241 | [6] 0.222 | [13] 0.144 | epoxomicin 0.004 | rosiglitazone -0.082

Reference: the supplement of paper PMC10849652
